The record followed here is the supplement of paper PMC10681739.
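Further: Full-length recombinant human ETS1 or RUNX1 bound to double-stranded 36-bp genomic probes on microarrays, detected by protein-specific primary antibody and Alexa488 secondary, spot fluorescence as median of four replicate spots.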

RUNX1, sequence (Q01196 whole entry): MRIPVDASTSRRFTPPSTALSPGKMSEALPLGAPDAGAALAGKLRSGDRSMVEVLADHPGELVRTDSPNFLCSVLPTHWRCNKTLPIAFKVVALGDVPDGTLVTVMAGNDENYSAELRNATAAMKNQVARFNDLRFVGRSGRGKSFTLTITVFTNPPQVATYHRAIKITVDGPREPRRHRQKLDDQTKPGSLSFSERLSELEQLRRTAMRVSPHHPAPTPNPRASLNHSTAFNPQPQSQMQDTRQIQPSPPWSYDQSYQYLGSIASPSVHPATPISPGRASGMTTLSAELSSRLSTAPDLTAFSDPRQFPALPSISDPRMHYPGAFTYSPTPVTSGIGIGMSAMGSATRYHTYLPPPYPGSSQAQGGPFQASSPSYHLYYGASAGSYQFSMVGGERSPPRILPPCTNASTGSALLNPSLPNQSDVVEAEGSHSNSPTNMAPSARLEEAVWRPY

The test concerns the target RUNX1 (UniProt Q01196). Briefly: RUNX1 binding intensity (PBM fluorescence) in presence of ETS1, normalised to RUNX1-only experiment (arbitrary fluorescence units); higher = stronger binding. The settings on record: RUNX1 concentration 2 nM; ETS1 concentration 25 nM. On the procedure:
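Cooperative gcPBM on 36-bp genomic probes with neighbouring ETS1 and RUNX1 sites. Recombinant human RUNX1 (2 nM) was incubated alone or with ETS1 (25 nM) and detected with anti-RUNX1 antibody plus Alexa488 secondary. Values are medians over 4 replicate spots; the RUNX1+ETS1 data were normalised to the RUNX1-only data. The probes sit in constant array flanks that are not printed.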
As for ATAGTCTCTTCCTGTGTTGCAAACCACAGGTCCACC, the RUNX1 binding intensity amounted to 2300.
Consider CCTCAATTTCCTGGCCAGAGAAACCACTGCCTCTCA, for which the RUNX1 binding intensity amounted to 1810.
With TTGATTGGAGCAGGATGTGGTCAGAACAGTATGCAG, the RUNX1 binding intensity worked out at 4860.
In the case of ATAGACTCAGGAAGTGATTGTGGTAAGATTCTATAT, the RUNX1 binding intensity came to 1440.
Under CAAGCCAGGAAGAGGGCCCTCACCAGAAACCGCACT stands 1150; under TCTGTCGTCCCACTTCCTGCTGCGGTTTCCACCTCG, 21300.
With GAAGTCACATCCTGTCTGTTGCGGCAGGGCACAGAG the figure was 1750; with CTCTGGCAGGAAGCTCTGAGGGCTAAACCACAAAAA, 1820; with CCTTGCTACAGGATGTTTTGACCACGAGCCCAGGAG, 1390.
With ACCCAGTAGGGGCCAGGATGTGGTGAAAAGAGAATT the figure was 1020; with CGGCCTCTTCCGGTCACCTGGCCCGTCGCGGTCCCG, 2290.
With TGGGGAACGCTGCGGATGCTGCGGTAAACCATGCGA, the RUNX1 binding intensity worked out at 1700.
Take ACTAGAAGCGGAAGTAGTTGTGGGCGCCTTTGCAAC: the RUNX1 binding intensity is 1410.
On to TCGTGTTCTCTTCCGTTCTGTGGTAGCTTTTTGGTA, for which the RUNX1 binding intensity came to 1870.
Regarding GGAAAAGGAAGTGGCTTTGACTTGCGGGCAGGGAGA, the RUNX1 binding intensity amounted to 2560.
As for CACCTCCTCTCCGGATGCGGTTTGTTCTGCTTGTAG, the RUNX1 binding intensity turned out to be 6810.
Consider AGCCAACAGGAAGCTGCAGAGACTAAACCACAGCAA, for which the RUNX1 binding intensity amounted to 1390.
Regarding AGCTTCCTGTTTGGCCTTGCTGATGTCACCGCATTA, the RUNX1 binding intensity was 2360.
TGGTTCCACCGACCGGAAGGGCCACAAGGATCCCCG: the RUNX1 binding intensity came out at 1250.
For the sequence GTGAGTCACTTCCTGACCATGTGGGTTTTTGGTACG, the RUNX1 binding intensity stood at 2090.
As to AATGATTACCTAACAGGAAAACCACATTGGTCATTT, the RUNX1 binding intensity worked out at 1130.
Consider GAGAAACAGGAAGAGGGGTGGTGGTTACGGAACACG, for which the RUNX1 binding intensity came to 1340.
In the case of GAAAAAAATGAGCTTCCTTTAACCACAACTGTATTA, the RUNX1 binding intensity stood at 2340.
On to AGCTGCATTTCCGGGCAGGCAATGAAACCACAGAGT, for which the RUNX1 binding intensity was 2370.
On to CACTTCCTGTCAAAGCCAGTTCCTTAACCGCTTAGG, for which the RUNX1 binding intensity was 2930.
On to GCCAACAGGAAGCTGGAAGCCAACCGCACTGTGTGC, for which the RUNX1 binding intensity worked out at 1670.
For TCAAGTTTGGTAACAGGATGTGGTAGGAGGAACACA, the RUNX1 binding intensity turned out to be 1730.
With AATCTGAAACAGGAAATAAGTCTGTGGTTGTGTGTT, the RUNX1 binding intensity stood at 1540.
As for AACCATTACAGGATGTGAGATTCAAACCACTAACAG, the RUNX1 binding intensity came to 1180.
Consider ATACAGACACAGGAAGTTGTGGGGAGTGCAAAAGCC, for which the RUNX1 binding intensity is 1530.
Turning to ATTTCGCTGAAAACAGGAAACCACGAAGCCCAGATG, the RUNX1 binding intensity was 1250.
With TATCTCCTATCTCCAGGAAGTGGTTAGCCCTAGGAG, the RUNX1 binding intensity is 1870.
For TGCTTCCCTTCCGTTCCGACAGCGAAAACCGCTGCC, the RUNX1 binding intensity was 2030.
As for AACAGACAGGATGTGGCCTCTGCCAAAACCACCATC, the RUNX1 binding intensity came to 2310.
With CTCACAGAGCAAGTAGGATGTGGTTTCCAGGGGCTG the figure was 1180.
With GCTCCCGGATGTTCTGGGGATCTGCGGCCGCCTGGC the figure was 1320; with AAAGCATTTCCTGCCTTGACTTAACCACAAGACAGG, 4320; with ACTGGCTTCACTTCCTCCGCGGTTCCTCGGAGCCGC, 1730.
In the case of GCTGATAAAACAGGATGTGGTAAAGAAGCCGGCCAA, the RUNX1 binding intensity came to 8590.
Under TTACACAACAGGAAACTATGTTTAGCGGTTAATCCA stands 1580.
